# Most compounds without a hit are left out; they make up all but 12% or so of the library.
# JMJD2A Tudor inh: blocks the human JMJD2A Tudor domain; O75164; AlphaScreen JMJD2A-Tudor / H3K4me3 peptide binding; Potency, µM (top dose mostly 114 µM), for inactives: at the top dose activity change, negative = inhibition, usual class: inhibitors; actives 4.4% (n = 390,000); AID 504339; further: on the % scale 0 is the no-effect control and ±100 the full control effect; nearly all actives have a fitted effect of over 50% in size
# BAZ2B inh: inhibitors of human BAZ2B bromodomain; actives 4.4% (n = 360,000); AlphaScreen BAZ2B-H3K14Ac peptide displacement; AID 504333; Q9UIF8; Potency, µM (series often up to 114 µM), for the others: at the top dose activity change, negative = inhibition, usual class: inhibitors; further: on the % scale 0 is the no-effect control and ±100 the full control effect; nearly all actives have a fitted effect of over 60% in size
#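 BAZ2B (50 nM) with biotin-H3(5-23)K14Ac peptide (50 nM) in PBS pH 7.4, 0.01% Tween-20, preformed 30 min, then compound 30 min at room temperature; top concentration 110uM. AlphaScreen streptavidin donor/nickel chelate acceptor beads (10 ug/mL final), 20 min dark, signal read.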
# Sfp PPTase inh: blocks B. subtilis Sfp PPTase activity; Q9F4F7; Biochemical Sfp PPTase activity, qHTS; Potency, µM, for the others: largest response in the series, negative = inhibition, most hits filed as inhibitors; actives 3.5% (n = 310,000); AID 1490;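 further: the enzyme is Sfp with the accession as filed and its product quenches rhodamine fluorescence; 0% = enzyme reaction without inhibitor and -100% = no enzyme wells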
#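 Sfp 15 nM + cpd, 15 min RT; start w/ rhodamine-CoA 5 uM, BHQ-2-YbbR 12.5 uM (final); 50 mM Hepes pH 7.6, 10 mM MgCl2, 0.01% NP-40, 0.01% BSA; read 525/598 nm at 0 and 30 min.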
# HP1b binding inh: blocks HP1-beta chromodomain binding to methylated histone tails; Potency, µM (highest dose often 114 µM), inactives show at the top dose activity change, negative = inhibition, hits mostly inhibitors; AlphaScreen HP1-beta / biotin-H3K9me3 peptide binding; actives 0.56% (n = 390,000); further: nearly all actives have a fitted effect of over 70% in size
# Target sequence (P83916 whole entry, looked up): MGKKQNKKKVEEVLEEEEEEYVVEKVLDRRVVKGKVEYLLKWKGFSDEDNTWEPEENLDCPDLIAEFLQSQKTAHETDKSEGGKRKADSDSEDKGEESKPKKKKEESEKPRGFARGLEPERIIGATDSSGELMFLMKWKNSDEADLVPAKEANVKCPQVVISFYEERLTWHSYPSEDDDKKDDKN
#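 HP1-beta protein (50 nM final) preincubated 30 min at room temperature with biotinylated H3(1-18)K9me3 peptide (50 nM) in PBS pH 7.4, 0.01% Tween-20, then compound added for 30 min. AlphaScreen streptavidin donor/nickel chelate acceptor beads (10 ug/mL final), 30 min dark, luminescence read.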
# G9a inh: inhibitors of human histone lysine methyltransferase G9a | actives 8.8% (n = 350,000) | Potency, µM (top dose mostly 102 µM), without a hit: top-dose activity, negative = inhibition, actives largely listed as inhibitors | G9a H3K9 monomethylation, AlphaScreen, 2 h; further: on the % scale 0 is the no-effect control and ±100 the full control effect; nearly all actives have a fitted effect of over 75% in size
# Target sequence (Q96KQ7 913-1193 limits assumed): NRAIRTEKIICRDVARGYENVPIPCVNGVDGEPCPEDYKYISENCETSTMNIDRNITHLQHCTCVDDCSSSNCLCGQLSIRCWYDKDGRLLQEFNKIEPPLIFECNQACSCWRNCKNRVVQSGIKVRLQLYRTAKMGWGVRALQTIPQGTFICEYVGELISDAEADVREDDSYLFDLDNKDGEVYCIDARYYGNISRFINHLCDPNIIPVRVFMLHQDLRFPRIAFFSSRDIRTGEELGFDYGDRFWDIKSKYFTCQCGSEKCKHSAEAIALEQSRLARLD
#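 G9a (20 nM) was preincubated 15 min with compound, then reacted 2 h at room temperature with 500 nM biotin-H3K9 peptide and 20 µM SAM. Monomethyl-H3K9 detected by AlphaScreen using anti-H3K9me1 antibody.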
# * hit, by the source's call; ? = inconclusive; nt = not tested or not shown; [ ] = dose if it differs, or a comment. The call rests on the fitted dose curve; in most records, active means well fitted curve in the direction sought with a large enough effect; inconclusive means small, poorly fitted or top-dose-only effect, or another doubt; inactive means no such curve, though single readings can be large; an effect the other way counts as inactive or inconclusive. Potency means the concentration at half of the fitted maximal effect.
SMILES,JMJD2A Tudor inh,BAZ2B inh,Sfp PPTase inh,HP1b binding inh,G9a inh
COc1cccc(NC(=O)/C(C#N)=C\c2cn(Cc3ccc(Cl)cc3)c3ccccc23)c1,-23%,-12%,nt,28%,-4%[59 µM]
Cc1cc(NC(=O)CSc2nnc3c(C)cc4cc(C)c(C)cc4n23)no1,-13%,2%,4%,33%,14%
CCN(CC)C(=O)c1[nH]cnc1C(=O)N[C@H](C)c1ccccc1,89µM*,-32%,nt,21%,-3%[0.501 µM]
Cc1ccc(S(=O)(=O)N2CCOCC2)cc1C(=O)N1CCN(S(=O)(=O)c2cccc(F)c2)CC1,-4%,12%,nt,69%,-9%[12.7 µM]
C=C1c2cccc(O)c2C(O)=C2C(=O)[C@]3(O)C(O)=C(C(N)=O)C(=O)C(N(C)C)C3C(O)C12 (some centres undefined),nt,nt,-45%,nt,?
O=C(Cn1cnc2ccccc21)N/N=C/c1ccccn1,-10%,10µM*,79µM*,23%,-1%[0.501 µM]
N#C/C(=C\c1cccc(O)c1)c1nc2ccccc2o1,-23%,-25%,79µM*,3%,-26%
COC(=O)c1ccc(NCc2cc(O)ccc2O)cc1O,8.9µM*,nt,nt,56µM*,nt
COc1ccc(CN2CCN(S(=O)(=O)c3ccc(C)cc3)CC2)cc1OC,50µM*,nt,nt,?,nt
Cc1nn(C)cc1C(=O)Nc1ccc2c(c1)OCCO2,-10%,3%,50µM*,-5%,32µM*
CCCCCCC(=O)N(O)C1CC(=O)N(Cc2ccccc2)C1=O (centres undefined),?,2%,50µM*,16%,2.5µM*
COc1cc(C(=S)N2CCCC2)ccc1OCC(N)=O,-17%,-5%,2%,43%,-14%
N#Cc1c(Nc2ccc(F)cc2)sc(C(=O)c2ccccc2)c1N,-19%,-11%,-6%,22%,-24%
COc1ccc2c(c1)-c1c(sn(-c3ccccc3)c1=S)C(C)(C)N2,40µM*,8.9µM*,-5%,?,28µM*
O=C(O)c1ccc(C2(c3ccc(C(=O)O)cc3)OC(=O)c3ccccc32)cc1,-9%,12%[0.457 µM],4%,63%,nt
COc1ccc(Cl)cc1S(=O)(=O)N(C)CC(=O)NCCCn1ccnc1,-5%,-15%,10%,47%,-13%
COc1cc(/C=C2/C(=O)NN(c3ccc(F)cc3)C2=O)cc(Cl)c1O,32µM*,32µM*,45µM*,?,28µM*
COC(=O)c1c(NC(=O)CCCOc2cccc(C)c2)sc2c1CCC2,23%,-7%,nt,15%,9%[59 µM]
O=C(NCCN1CCOCC1)c1ccc(CS(=O)(=O)c2c(Cl)cccc2Cl)o1,-8%,5%,12%,64%,?
CN1/C(=C\C(=S)NC(=O)c2cccc(Br)c2)C(C)(C)c2ccccc21,20µM*,10µM*,?,?,14µM*
Oc1cccc(C(Nc2ccccn2)c2ccc3cccnc3c2O)c1Cl (centres undefined),22µM*,22µM*,nt,-9%,?
CCn1c(COc2ccc(Cl)cc2)nnc1SCc1nc2ccccc2[nH]1,-22%,-9%,-4%,26%,nt
Cc1cc(C)nc(SCc2ccc(C(=O)NN=C3C4CC5CC(C4)CC3C5)cc2)n1,-10%,-22%,4%,14%,8%[59 µM]
CC(=O)c1cccc(NC(=S)NC(=O)c2cccc(C)c2)c1,?,-37%,-4%,-14%,25µM*
COc1ccc(Br)cc1CN(C)CC(=O)Nc1cccc(S(=O)(=O)N2CCCC2)c1,25µM*,nt,nt,?,nt
SMILES,JMJD2A Tudor inh,BAZ2B inh,Sfp PPTase inh,HP1b binding inh,G9a inh
CCCCn1c(=O)[nH]c(=O)c2c1nc(-c1ccncc1)n2CCOC,-8%,7%,11%,31%,9%[12.7 µM]
Cc1cc(NC(=O)CSc2nnc(C3COc4ccccc4O3)o2)no1 (centres undefined),-11%,50µM*,-1%,8%,?
O=C(Nc1ccc(Oc2ccccc2)cc1)c1cnc2n(c1=O)CCS2,-12%,-16%,-17%,28%,56µM*
O=S(=O)(Nc1cc(Cl)ccc1N1CCCCC1)c1cccs1,-23%,-5%,-15%,13%,?
CC(C)(C)c1ccc(S(=O)(=O)NCC(=O)Nc2sc3c(c2C(N)=O)CCCC3)cc1,-29%[11.4 µM],2%,-7%,-6%,50µM*
C#CCOCCOCCOCCNc1nc(N2CCN(C(=O)[C@H](CCC(=O)O)n3cc(C(N)Cc4ccc(O)cc4)nn3)CC2)nc(N2CCN(C(=O)[C@H](Cc3cc4ccccc4[nH]3)n3cc(C(N)CC(C)C)nn3)CC2)n1 (some centres undefined),nt,79µM*,9%,nt,5%[12.7 µM]

# Source: PubChem BioAssay (National Center for Advancing Translational Sciences (NCATS))
